In PubChem BioAssay AID1159580 (chemical genetic matrix, 2015):
The whole screen tested about 5,500 compounds, of which about 2,000 (36%) were called active. Roughly 18% stayed inconclusive and do not appear here. Rule as the data show it: active = normalized growth mostly below about 0.91 (no sharp cut-off); inconclusive = no clear call, values can overlap the other calls; inactive = mostly above about 0.92. Some of the results follow.

Assay: chemical genetic growth profiling, strain panel (AID 1159580);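 also: tested at 20 µM; growth read once vehicle control cultures reached saturation at 30 °C; 1 = growth at the plate median or of vehicle wells; lower values mean less growth of the strain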
Conditions: S. cerevisiae deletion strains, growth OD

Measured: normalized growth

CN[C@@H]1[C@@H](O)C(OC2[C@@H](N)C[C@@H](N)[C@H](O[C@H]3O[C@H](C(C)O)[C@@H](O)[C@H](O)[C@H]3N)[C@H]2O)OC[C@]1(C)O (stereo not given in full)
inactive: locus YAL021C, strain ccr4, hits give low values 0.963 | locus YAL026C, strain drs2, hits give low values 0.984 | locus YAL030W, strain snc1, hits give low values 0.986 | locus YBL061C, strain skt5, hits give low values 0.978 | locus YBR009C, strain hhf1, hits give low values 0.989 | locus YBR023C, strain chs3, hits give low values 0.973 | locus YBR171W, strain sec66, hits give low values 0.968 | locus YBR231C, strain swc5, hits give low values 0.991 | locus YBR279W, strain paf1, hits give low values 0.981 | locus YCL011C, strain gbp2, hits give low values 0.969 | locus YCL016C, strain dcc1, hits give low values 0.976 | locus YCL061C, strain MRC1, hits give low values 0.985 | locus YCL069W, strain vba3, hits give low values 0.966 | locus YCR088W, strain abp1, hits give low values 0.978 | locus YDL005C, strain med2, hits give low values 0.967 | locus YDL040C, strain nat1, hits give low values 0.997 | locus YDR001C, strain nth1, hits give low values 0.982 | locus YDR069C, strain doa4, hits give low values 0.969 | locus YDR137W, strain rgp1, hits give low values 1.02 | locus YDR159W, strain sac3, hits give low values 0.969 | locus YDR195W, strain ref2 0.973 | locus YDR297W, strain sur2, hits give low values 0.979 | locus YDR334W, strain swr1, hits give low values 0.967 | locus YDR335W, strain msn5, hits give low values 0.979 | locus YDR392W, strain spt3, hits give low values 0.938 | locus YEL003W, strain gim4, hits give low values 0.982 | locus YEL037C, strain rad23, hits give low values 0.977 | locus YEL061C, strain CIN8 (second series), hits give low values 0.985 | locus YER015W, strain faa2, hits give low values 0.964 | locus YER016W, strain bim1, hits give low values 0.981 | locus YER111C, strain swi4, hits give low values 0.977 | locus YER155C, strain BEM2 (second series), hits give low values 0.966 | locus YFR010W, strain ubp6, hits give low values 0.971 | locus YGL167C, strain pmr1, hits give low values 0.977 | locus YGL173C, strain kem1, hits give low values 0.96 | locus YGL227W, strain vid30, hits give low values 0.98 | locus YGL240W, strain doc1, hits give low values 0.977 | locus YGL253W, strain hxk2, hits give low values 0.963 | locus YHR013C, strain ard1, hits give low values 0.976 | locus YHR027C, strain rpn1, hits give low values 0.977 | locus YHR030C, strain SLT2, hits give low values 1.05 | locus YHR079C, strain IRE1, hits give low values 1.05 | locus YHR142W, strain chs7, hits give low values 0.966 | locus YJL092W, strain hpr5, hits give low values 0.96 | locus YJL095W, strain BCK1 (second series), hits give low values 0.966 | locus YJL095W, strain BCK1, hits give low values 0.989 | locus YJL115W, strain asf1, hits give low values 0.984 | locus YJL129C, strain trk1, hits give low values 0.97 | locus YJL154C, strain vps35, hits give low values 0.976 | locus YJL164C, strain tpk1, hits give low values 0.984 | locus YJL166W, strain qcr8, hits give low values 0.982 | locus YJL187C, strain SWE1, hits give low values 0.988 | locus YJR066W, strain TOR1, hits give low values 0.995 | locus YKL160W, strain elf1, hits give low values 0.988 | locus YKR026C, strain gcn3, hits give low values 0.979 | locus YKR091W, strain srl3, hits give low values 0.971 | locus YLL001W, strain dnm1, hits give low values 0.988 | locus YLL026W, hits give low values 0.971 | locus YLL041C, strain sdh2, hits give low values 0.976 | locus YLR027C, strain aat2, hits give low values 0.973 | locus YLR113W, strain HOG1, hits give low values 0.995 | locus YLR221C, strain rsa3, hits give low values 0.974 | locus YLR258W, strain gsy2, hits give low values 0.969 | locus YLR262C, strain YPT6 (second series), hits give low values 1.02 | locus YLR320W, strain mms22, hits give low values 0.976 | locus YLR342W, strain FKS1, hits give low values 0.972 | locus YLR357W, strain rsc2, hits give low values 0.977 | locus YLR370C, strain arc18, hits give low values 0.962 | locus YLR384C, strain iki3, hits give low values 0.958 | locus YML120C, strain ndi1, hits give low values 0.981 | locus YMR058W, strain fet3, hits give low values 0.985 | locus YMR125W, strain sto1, hits give low values 0.975 | locus YMR129W, hits give low values 0.989 | locus YMR205C, strain PFK2, hits give low values 1.01 | locus YMR231W, strain pep5, hits give low values 0.965 | locus YNL071W, strain lat1, hits give low values 0.975 | locus YNL183C, strain NPR1, hits give low values 0.942 | locus YNL209W, strain ssb2, hits give low values 0.994 | locus YNL248C, strain rpa49, hits give low values 0.987 | locus YNL322C, strain KRE1 (second series), hits give low values 0.967 | locus YNR049C, strain mso1, hits give low values 0.979 | locus YOR001W, strain rrp6, hits give low values 0.969 | locus YOR070C, strain gyp1, hits give low values 0.974 | locus YOR080W, strain dia2, hits give low values 0.975 | locus YOR083W, strain WHI5, hits give low values 0.976 | locus YOR106W, strain vam3, hits give low values 0.964 | locus YOR231W, strain MKK1, hits give low values 1.04 | locus YOR265W, strain rbl2, hits give low values 0.983 | locus YOR270C, strain vph1, hits give low values 0.981 | locus YOR290C, strain snf2, hits give low values 0.954 | locus YPL051W, strain arl3, hits give low values 0.983 | locus YPL078C, strain atp4, hits give low values 0.995 | locus YPL106C, strain sse1, hits give low values 0.988 | locus YPL240C, strain hsp82, hits give low values 0.977 | locus YPL256C, strain CLN2, hits give low values 1.02
